# The list is not random: actives were taken first. Their share in the collection is about 19%.
# TDP1 cell CPT – growth inhibition of DT40 Tdp1-/-;hTDP1 cells with camptothecin (screen for TDP1 inhibitors); chicken DT40 Tdp1-/-;hTDP1 cells + 20 nM CPT, ATP luminescence, 48 h; Potency, µM (highest dose often 46.2 µM), for the others: top-dose activity change, negative = growth inhibition, actives largely listed as inhibitors; 12% of 420,000 active; AID 686979; also: potency is read from the fitted curve at half-maximal effect; nearly all actives have a fitted effect of over 55% in size
#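 Chicken DT40 Tdp1-/- cells complemented with human TDP1, 400 cells/well, exposed to compounds plus 20 nM camptothecin for at least 48 h at 37 C; viability read as ATP content by CellTiter-Glo luminescence.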
# HT1080 IDH1KD tx – toxicity to HT-1080 IDH1 knockdown cells (counter line); Potency, µM (highest dose often 46.1 µM), for the others: at the highest dose activity, negative = toxicity, usual class: cytotoxic; HT-1080 IDH1 knockdown viability, ATP luminescence, 48 h; 2% of 360,000 active;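 also: potency is read from the fitted curve at half-maximal effect; 0% = DMSO wells and -100% = cell-free medium wells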
#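 CellTiter-Glo luminescence after 48 h compound exposure at 37 degrees C of IDH1-knockdown HT-1080 cells in 5% FBS RPMI. %Activity scaled between DMSO wells and cell-free media wells, with curves fitted and assigned curve classes.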
# DT40 TDP1 no CPT – qHTS for Inhibitors of human tyrosyl-DNA phosphodiesterase 1 (TDP1): qHTS in cells in absence of CPT. DT40 Tdp1-/- hTDP1 cells, no CPT, ATP luminescence, 48 h. Potency, µM (titrated, usually from 46.2 µM), for the others: at the highest dose activity change, negative = growth inhibition, most hits filed as inhibitors. 15% of 420,000 active. AID 686978, 2013; also: potency is read from the fitted curve at half-maximal effect; nearly all actives have a fitted effect of over 55% in size
#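 Luminescent ATP content (CellTiter-Glo) served as the growth readout. Knockout chicken DT40 cells expressing human TDP1 were exposed to compounds without camptothecin for a minimum 48 hr at 37 °C.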
# HT1080NT lethal – kills 2HG-producing HT-1080-NT fibrosarcoma cells; HT-1080-NT fibrosarcoma viability, CellTiter-Glo ATP luminescence, 48 h; Potency, µM (doses to about 46.1 µM), without a hit: top-dose activity, negative = less viability, actives largely listed as cytotoxic; 1.6% of 360,000 active;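 also: NT is the 2HG producing partner of a matched IDH1 knockdown line; potency is read from the fitted curve at half-maximal effect; 0% = DMSO-treated cells and -100% = media-only wells without cells; nearly all actives have a fitted effect of over 55% in size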
#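 HT-1080-NT; 750 cells/well; 5% FBS RPMI; 48 h compound, 37 degrees C; CellTiter-Glo luminescence; curve fitting and curve-class assignment.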
# ELG1 DNA repair – ELG1-dependent DNA repair inhibition. HEK293T ELG1-luciferase reporter, luminescence, 16 h; DNA damage induced by 5-fluorouridine. Potency, µM (highest dose often 46.1 µM), for inactives: top-dose activity change, negative = inhibition, actives largely listed as inhibitors. 2.3% of 330,000 active. AID 504467; also: potency is read from the fitted curve at half-maximal effect; nearly all actives have a fitted effect of over 55% in size
#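 Quantitative HTS, concentration-response format. 2,000 cells/well co-treated with 5-fluorouridine and compound, 16 hr in 5% CO2 at 37 °C; ONE-Glo luminescence read after 30 min.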
# IL1B secr inh – inflammasome signaling inhibition, IL-1 beta readout; THP-1 LPS/ATP IL-1B secretion, AlphaLISA, 16 h; stronger effect = lower value; activity change, % at 57.5 µM; 4.7% of 360,000 active; AID 743279; in the data active = activity change below about -50%; inconclusive = mostly about -30% to -49%
#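 THP-1 cells pretreated 1 hr with compounds (up to 57.5 uM final), then stimulated with LPS (250 ng/mL final) plus ATP (1.25 mM final); secreted IL-1B measured by AlphaLISA after 16 hr, decreased signal indicating inhibition.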
# Starred values were filed as active, the others as inactive; i = inactive; ? = inconclusive; / = no result shown. Unless noted, calls follow the shape of the dose curve; as a rule, active = well fitted curve in the direction sought with a large enough effect; inconclusive = small, poorly fitted or top-dose-only effect, or another doubt; inactive = no such curve, though single readings can be large; an effect the other way counts as inactive or inconclusive. Unless noted, % is scaled to controls: 0 for no effect and ±100 for the full control effect.
SMILES,TDP1 cell CPT,HT1080 IDH1KD tx,DT40 TDP1 no CPT,HT1080NT lethal,ELG1 DNA repair,IL1B secr inh
CC1(C)CC(=O)c2c(O)cc(OCC(=O)NCCc3ccc(S(N)(=O)=O)cc3)cc2O1,-15%,0%,-27%,-1%,0%,14
CCOC(=O)c1c(NC(=O)c2ccccc2Br)sc2c1CCc1ccccc1-2,?,1%,18µM*,4%,-26%,6
CCOCCCNC(=O)c1cc(Cl)c(NC(=O)C2=C(C)OCCS2)cc1OC,?,0%,12µM*,0%,-20%,-18
COCCNc1nc(NCCCN(C)C)c2sccc2n1,-12%,7%,-13%,?,/,-8
CCOc1ccc2nc(NC(=O)C3(C)CC3(Br)Br)sc2c1 (stereo not drawn),16µM*,-15%,23µM*,1%,/,-16
COc1ccc(-n2nc3c(N4CCC(C(=O)NCCc5ccco5)CC4)nnc(C)c3c2C)cc1,?,?,?,?,7%,-51*
Cc1ccccc1OCCCCn1c(C2CC(=O)N(c3ccccc3Cl)C2)nc2ccccc21 (stereo not drawn),?,/,-18%,/,/,/
COc1ccc(CNc2ncnc3c2nnn3C)cc1,-21%,/,-23%,/,/,/
CCCN1CCN(C(=O)C2CCN(c3nnc(C)c4c(C)n(-c5ccc(C)cc5)nc34)CC2)CC1,?,?,?,?,-3%,?
Cc1cccc(NC(=S)Nc2cccc(C)n2)n1,?,13%,5.2µM*,-26%,4%,31
Cc1ccc(C(=O)OCc2cc(=O)n3nc(CC(C)C)sc3n2)cc1,-26%,/,-6%,/,/,/
O=C(c1ccco1)N1N=C2CCCCCC2C1(O)C(F)(F)F (stereo not drawn),17%,8%,-22%,4%,0.33µM*,21
CCc1ccccc1NC(=O)CSc1nnc(-c2cc(OC)c(OC)c(OC)c2)o1,-21%,/,-24%,/,/,/
Cc1cc2cc(C(c3nnnn3CC3CCCO3)N3CCCc4ccccc43)c(=O)[nH]c2cc1C (stereo not drawn),?,11µM*,?,?,9%,?
Cc1nnnn1/C(=C\c1ccccc1)C(=O)OCC(=O)NC1CCCCC1,13µM*,18µM*,15µM*,?,?,-103*
CC(=O)Nc1cccc(C(=O)OC(C)C(=O)N2CCc3ccccc32)c1 (stereo not drawn),29µM*,-3%,4.1µM*,-20%,3%,-2
Clc1ccc(OCCCN2CCc3ccccc3C2)c(Br)c1,?,-10%,?,-22%,9%,-4
CCN(CC)S(=O)(=O)c1ccc(N2CCN(c3cccc(OC)c3)CC2)c([N+](=O)[O-])c1,13µM*,?,8.2µM*,-3%,?,-13
COc1cc(CC(=O)Nc2c(-c3ccccc3)[nH][nH]c2=O)cc(OC)c1,4%,2%,-17%,15%,/,-1
COc1ccc(/C=N\NC(=O)c2ccc([N+](=O)[O-])c(C)c2)cc1COc1ccccc1C(N)=O,-29%,-3%,-21%,6%,?,i
CCc1nc2c(OCC3CCCCC3)cccn2c1N(C)C(=O)c1ccccc1F,?,?,16µM*,?,/,-18
O=C(c1cc2ccccc2cc1O)N1CCN(c2cccc(Cl)c2)CC1,?,2%,?,11%,-9%,-1
Cc1ccc2c(c1)c1c3n2CCN(C(=O)c2cccc(C(F)(F)F)c2)C3CCC1 (stereo not drawn),?,/,23µM*,/,/,/
